MITF primary: blocks human microphthalmia-associated transcription factor; AID 1259374; O75030; inhibition, % at 2.6 µM; 650,000 compounds, 0.91% hits; AlphaScreen MITF homodimerization, bead proximity signal; in the data active = inhibition above about 50%;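 note: 0% = vehicle wells with protein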
Target sequence (O75030 whole entry, looked up): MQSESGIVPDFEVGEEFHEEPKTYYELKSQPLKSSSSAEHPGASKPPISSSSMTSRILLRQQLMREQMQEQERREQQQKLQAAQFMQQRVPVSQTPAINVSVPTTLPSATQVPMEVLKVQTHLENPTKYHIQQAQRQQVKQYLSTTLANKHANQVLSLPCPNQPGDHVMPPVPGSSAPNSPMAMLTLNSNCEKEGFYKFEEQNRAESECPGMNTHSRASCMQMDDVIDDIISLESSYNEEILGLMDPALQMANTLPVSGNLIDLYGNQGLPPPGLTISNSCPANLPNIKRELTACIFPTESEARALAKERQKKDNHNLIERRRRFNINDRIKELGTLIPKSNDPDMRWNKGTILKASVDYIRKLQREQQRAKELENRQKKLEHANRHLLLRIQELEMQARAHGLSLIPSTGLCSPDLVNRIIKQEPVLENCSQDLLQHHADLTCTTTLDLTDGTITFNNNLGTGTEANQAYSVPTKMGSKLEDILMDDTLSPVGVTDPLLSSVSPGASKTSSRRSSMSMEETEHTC
TEAD-YAP block: TEAD-YAP interaction inhibition. HEK-TIYL cells, TEAD-Gal4/YAP UAS-luciferase luminescence. inhibition, % at 9.12 µM. 640,000 compounds, 1.4% hits. AID 1259422; in the data active = inhibition above about 32%;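 note: 0% = median of test compound wells and 100% = reference inhibitor wells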
FBW7 act: activators of human E3 ligase FBW7 | Q969H0 | AlphaScreen FBW7–phospho-cyclin E peptide binding, activator screen | normalized activity (activation), % at 26.1 µM | 650,000 compounds, 0.13% hits | AID 1259310; in the data active = normalized activity above about 1.9%;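 note: purified mutant Fbw7 with reduced substrate affinity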
GPR151 activ: activators of human GPR151 | activation, % at 11.2 µM | 650,000 compounds, 1% hits | PathHunter beta-arrestin GPR151 cells, luminescence | Q8TDV0 | AID 1508602; in the data active = activation above about 4.9%;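 note: 0% = median of compound wells and 100% = cells with positive control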
Active calls of the source: *; ! = repeats disagree. An excerpt weighted towards active compounds, which were near 3.5% of everything screened.

For COCCNC(=O)CCC1CCN(C(=O)C#Cc2ccccc2)CC1 the results were MITF primary 1.5, TEAD-YAP block 38.2*, FBW7 act -0.1 and GPR151 activ 1.5.
`Cc1ccc(-c2nc(-c3ccccn3)no2)cc1Cl` gave MITF primary -0.6, TEAD-YAP block 84.1*, FBW7 act -0.1 and GPR151 activ -11.3.
For O=C1ON=C(c2ccccc2)/C1=C\c1ccccc1O the results were MITF primary 67.6*, TEAD-YAP block -6.2, FBW7 act 0.0 and GPR151 activ 0.8.
COc1ccccc1N1CCN(C(=O)NC(=O)c2ccccc2)CC1 was read as MITF primary -0.9, TEAD-YAP block -6.7, FBW7 act 0.0 and GPR151 activ -0.1.
For CCC(=O)NC(c1ccc(N(C)C)cc1)c1ccc2cccnc2c1O (configuration not stated) the results were MITF primary 35.0, TEAD-YAP block 68.6*, FBW7 act -2.0 and GPR151 activ -0.2.
Screening Cc1ccc(NC(=O)CCOc2ccccc2)cc1Cl returned MITF primary 9.6, TEAD-YAP block -23.1, FBW7 act 2.4* and GPR151 activ -0.2.
For O=C1C(=O)c2ncccc2-c2cccnc21 the results were MITF primary 57.2*, TEAD-YAP block 74.5*, FBW7 act -1.8 and GPR151 activ -0.2.
For O=C(NCc1ccncc1)c1ccc(OC2CCN(Cc3cc4ccccc4o3)CC2)cc1 the results were MITF primary 2.6, TEAD-YAP block 44.9*, FBW7 act -0.1 and GPR151 activ 2.9.
`NC(=O)C1CCN(C(=S)NC(=O)c2ccc(Cl)cc2)CC1` gave MITF primary 6.9, TEAD-YAP block -5.7, FBW7 act 2.3* and GPR151 activ -0.3.
CCCNc1nc(-c2cccs2)nc2c1ncn2C(C)C was read as MITF primary 0.2, TEAD-YAP block 4.0, FBW7 act -0.1 and GPR151 activ -0.6.
COc1ccccc1NC(=O)C(C)Oc1ccccc1C (configuration not stated) was read as MITF primary 14.7, TEAD-YAP block -14.3, FBW7 act 0.3 and GPR151 activ 1.1.
CCCOc1ccc2nc(NC(=O)OC)[nH]c2c1 was read as MITF primary -4.9, TEAD-YAP block 34.4*, FBW7 act 0.0 and GPR151 activ -1.2.
`COc1cc(/C=C2/C(=N)N3N=C(C(F)(F)F)SC3=NC2=O)ccc1OCCOc1c(C)cccc1C` gave MITF primary -1.4, TEAD-YAP block 1.5, FBW7 act -0.1 and GPR151 activ -0.7.
`COc1cc(CN2CCN(Cc3ccccc3F)CC2)cc(OC)c1O` gave MITF primary 1.4, TEAD-YAP block 6.2, FBW7 act 0.0 and GPR151 activ -1.3.
Screening CC(C)(C)C1CCc2c(sc(NC(=O)c3ccco3)c2C(=O)O)C1 (configuration not stated) returned MITF primary 2.1, TEAD-YAP block 89.7*, FBW7 act -0.1 and GPR151 activ -0.5.
For O=C(CN1CCC(c2cccnc2)CC1)Nc1nccs1 the results were MITF primary 5.8, TEAD-YAP block -2.0, FBW7 act -0.1 and GPR151 activ 1.7.
Oc1ccc(/C=N/Nc2nc3ccccc3[nH]2)c(O)c1 was read as MITF primary 65.3*, TEAD-YAP block 16.4, FBW7 act -0.5 and GPR151 activ -0.7.
For Oc1ccc(C2CC(c3c(O)ccc4ccccc34)=NN2)cc1 (configuration not stated) the results were MITF primary -1.2, TEAD-YAP block 88.4*, FBW7 act 0.0 and GPR151 activ -10.3.
For O=C(Nc1ccc(Oc2ccccc2)cc1)c1ccc2c(=O)n(-c3cc(C(F)(F)F)ccc3Cl)c(=S)[nH]c2c1 the results were MITF primary -6.7, TEAD-YAP block 35.7*, FBW7 act 0.0 and GPR151 activ 0.0.
For COC(=O)c1c(-c2ccc(C)c(C)c2)csc1NC(=O)CCCC(=O)O the results were MITF primary -8.1, TEAD-YAP block 33.4*, FBW7 act 0.0 and GPR151 activ 0.2.
CCc1nc2sc(C(=O)OC)c(N)c2c2c1CCCC2 was read as MITF primary -15.2, TEAD-YAP block -4.2, FBW7 act 0.0 and GPR151 activ 0.9.
`COc1ccc(C(=O)C2CCN(S(=O)(=O)c3ccc(F)cc3)CC2)cc1` gave MITF primary -7.7, TEAD-YAP block 41.9*, FBW7 act -0.2 and GPR151 activ -0.1.
CCOC(=O)CSCc1nc(-c2ccc(C)cc2)oc1C was read as MITF primary -5.8, TEAD-YAP block 79.8*, FBW7 act -0.2 and GPR151 activ 0.1.
COc1cc(CN2CCN(c3ccccc3)CC2)cc(OC)c1OC was read as MITF primary 43.3, TEAD-YAP block 2.1, FBW7 act 0.0 and GPR151 activ -1.0.
For Cn1cnc(-c2ccnc(Nc3ccc(N4CCOCC4)cc3)c2)n1 the results were MITF primary 1.7, TEAD-YAP block 14.8, FBW7 act -0.4 and GPR151 activ 0.5.
`CCOc1ccccc1NC(=O)CSc1nnc(-c2ccc(OC)cc2)n1-n1cccc1` gave MITF primary -6.8, TEAD-YAP block 41.1*, FBW7 act -0.1 and GPR151 activ -0.4.
CC(=O)Nc1ccc(S(=O)(=O)N2c3ccc(F)cc3CCC2C)cc1 (configuration not stated) was read as MITF primary -0.3, TEAD-YAP block 46.2*, FBW7 act 0.1 and GPR151 activ 4.2.
For CN(C)CC#CCOC(c1ccccc1)c1ccccc1 the results were MITF primary 4.8, TEAD-YAP block -0.6, FBW7 act -0.2 and GPR151 activ -0.8.
Cc1ccc[n+](C(C)C(=O)c2ccc(-c3ccccc3)cc2)c1 (configuration not stated) was read as MITF primary -10.4, TEAD-YAP block 65.5*, FBW7 act -0.1 and GPR151 activ 0.0.
For O=C(NC(=S)Nc1ccc2oc(-c3ccccc3)nc2c1)c1cncc(Br)c1 the results were MITF primary 3.7, TEAD-YAP block -3.0, FBW7 act 0.1 and GPR151 activ 0.3.
Screening O=C1CCCN1c1ccc(S(=O)(=O)Nc2ccc(F)c(Cl)c2)cc1 returned MITF primary -2.1, TEAD-YAP block 46.5*, FBW7 act 0.0 and GPR151 activ 1.2.
CC1CN(S(=O)(=O)c2ccc(Sc3ccc(S(=O)(=O)N4CC(C)OC(C)C4)cc3)cc2)CC(C)O1 (configuration not stated) was read as MITF primary 4.7, TEAD-YAP block 7.3, FBW7 act 0.1 and GPR151 activ 0.9.
COC(=O)C1=C(C)N=c2s/c(=C\c3cc4c(cc3Br)OCO4)c(=O)n2C1c1ccc(C(C)C)cc1 (configuration not stated) was read as MITF primary 9.7, TEAD-YAP block 5.2, FBW7 act 0.1 and GPR151 activ 0.5.
For Cc1nc2nc(SCc3cc(=O)n4cc(Br)ccc4n3)nn2c(C)c1Cc1ccccc1F the results were MITF primary 8.3, TEAD-YAP block 1.4, FBW7 act 0.1 and GPR151 activ -0.2.
For COc1ccc(S(=O)(=O)N2c3ccc(F)cc3CCC2C)cc1 (configuration not stated) the results were MITF primary -16.1, TEAD-YAP block 56.0*, FBW7 act -0.1 and GPR151 activ 0.7.
O=C(/C=C/c1ccco1)Nc1nccs1 was read as MITF primary 0.4, TEAD-YAP block -33.6, FBW7 act -0.1 and GPR151 activ -4.9.
`COc1ccc(Br)cc1/C=C1\N=C(c2cc(Br)ccc2OC)OC1=O` gave MITF primary 13.1, TEAD-YAP block -10.3, FBW7 act 0.4 and GPR151 activ 0.2.

Screening results: PubChem, The Scripps Research Institute Molecular Screening Center
